Compound activity deposited in PubChem by several laboratories.
Compounds with a hit are over-represented: about 1.2% of the library has one in this group of screens.
Smad3 FoxH1 inh: Smad3/FoxH1 peptide binding inhibitors, primary screen, biochemical, TR-FRET | TR-FRET Smad3/Dy647-FoxH1 peptide binding, europium anti-His | Mothers against decapentaplegic homolog 3 (Homo sapiens), P84022 | inhibition, % at 25 µM | 88,000 compounds, 0.29% hits;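 active means compounds that reduce the energy-transfer binding signal between the protein and its labelled peptide by more than half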;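 further: 0% = Smad3 plus labelled peptide maximal FRET and 100% = peptide-only background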
MRP1 act: H69AR viability gain despite doxorubicin, primary screen, MRP-1 activator project, H69AR cells, CellTiter-Glo | 140,000 compounds, 0.61% hits | AID 799, 2007 | viability increase, % at 10 µM | viability rescue;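 active means viability gain under doxorubicin at or above a set limit, the compound median plus 3 SD, cut at about 4.7% in these data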;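 further: MRP-1 overexpressing cells given doxorubicin 25 µM after compound pretreatment; 18-22 h compound pretreatment then 72 h with doxorubicin before readout; 0% = doxorubicin-only wells and 100% = vehicle-treated cells without doxorubicin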
CD11b adhes inh: inhibitors of CD11b/CD18 adhesion to fibrinogen, primary screen, K562 cells, luminescence; Integrin beta-2 (Homo sapiens) + Integrin alpha-M (Homo sapiens), P05107+P11215; ATPlite luminescence; Mn2+ added to activate the integrin; inhibition, % at 10 µM; 93,000 compounds, 0.54% hits;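 active means primary inhibition of 50% or more at 10 µM, then 40% or more on retest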
Target sequence (P05107 whole entry, looked up, other chains not shown): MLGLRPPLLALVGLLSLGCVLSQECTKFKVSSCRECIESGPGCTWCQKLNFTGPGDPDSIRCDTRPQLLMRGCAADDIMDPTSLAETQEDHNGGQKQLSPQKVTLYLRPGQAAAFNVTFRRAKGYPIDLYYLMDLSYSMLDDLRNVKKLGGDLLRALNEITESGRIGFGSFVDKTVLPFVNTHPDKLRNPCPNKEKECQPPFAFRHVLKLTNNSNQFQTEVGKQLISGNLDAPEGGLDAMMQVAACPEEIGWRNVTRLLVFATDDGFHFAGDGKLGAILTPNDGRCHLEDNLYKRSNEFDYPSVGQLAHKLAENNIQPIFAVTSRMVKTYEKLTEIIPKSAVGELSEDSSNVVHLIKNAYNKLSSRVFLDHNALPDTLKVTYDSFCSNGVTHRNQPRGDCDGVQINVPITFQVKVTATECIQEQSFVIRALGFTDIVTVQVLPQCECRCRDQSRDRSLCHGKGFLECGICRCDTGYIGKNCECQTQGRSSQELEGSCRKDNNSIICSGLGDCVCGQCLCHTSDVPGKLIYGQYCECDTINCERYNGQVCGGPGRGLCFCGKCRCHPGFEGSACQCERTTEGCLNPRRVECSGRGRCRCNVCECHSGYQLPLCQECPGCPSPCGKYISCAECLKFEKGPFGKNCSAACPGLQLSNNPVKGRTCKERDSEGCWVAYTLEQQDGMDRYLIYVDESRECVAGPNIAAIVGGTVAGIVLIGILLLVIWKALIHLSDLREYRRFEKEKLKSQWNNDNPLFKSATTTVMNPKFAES
MRP reversal: reversal of MRP1-mediated doxorubicin resistance, primary screen, H69AR cells, doxorubicin co-treatment | H69AR cells + 2 uM doxorubicin, CellTiter-Glo, 72 h | differential viability (reversal), % at 10 µM | 85,000 compounds, 0.04% hits | AID 602, 2007;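 active means viability drop by adding the cancer drug above about 55%, with treated viability meeting a 40% cutoff, limit read from the data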;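 further: viability without doxorubicin minus viability with 2 µM doxorubicin for each compound; larger differential means the compound sensitizes cells more to doxorubicin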
Phagocyt inh: inhibitors of macrophage phagocytosis, primary screen, imaging, J774A.1 cells, IgG beads | AID 1029, 2008 | inhibition, % at 5 µM | J774A.1 macrophage IgG-bead phagocytosis | 110,000 compounds, 0.07% hits;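 active means inhibition above the mean of the plate negative controls plus 5 SD, cut at about 13% in these data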;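 further: phagocytic index as fraction of beads internalized from green versus red external bead signal; plate controls were DMSO negative control for no effect and cytochalasin-D positive control for full effect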
CD11b adhes enh: enhancers of CD11b/CD18 adhesion to fibrinogen, primary screen, K562 cells, luminescence; Integrin beta-2 (Homo sapiens) + Integrin alpha-M (Homo sapiens), P05107+P11215; ATPlite luminescence; activation, % at 10 µM; 93,000 compounds, 0.07% hits; AID 1499, 2009;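 active means 10 µM primary screen giving 50% or more activity, confirmed by 40% or more on retest at that dose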
* marks the source's active call; other numbers are inactive results; . = no result given; [ ] = another dose, or the depositor's remark.

SMILES	Smad3 FoxH1 inh	MRP1 act	CD11b adhes inh	MRP reversal	Phagocyt inh	CD11b adhes enh
CN(C)C(CNC(=O)CSc1nnc(-c2ccco2)o1)c1ccccc1 (stereo unspecified)	2	-3	.	0	.	.
CC(NC(=O)c1cccc(F)c1)C(c1cccs1)N1CCN(C)CC1 (stereo unspecified)	1	0	15	-15	-1	10
O=C1c2cccc3cccc(c23)C(=O)N1CCN1CCN(CC(O)COc2ccccc2)CC1 (stereo unspecified)	.	5.0*	-3	.	1	0
C=CCNc1oc(-c2ccc(OCC)cc2)nc1C#N	-2	-2	-6	20	-1	1
CC(=O)Nc1ccc(N/C=C/C(=O)c2ccco2)cc1	-6	-2	8	1	6	-5
O=C(C1COc2ccccc2O1)N1CCc2ccccc21 (stereo unspecified)	12	0	9	-2	2	0
Cn1cc(Cl)nc1C(O)c1ccccc1 (stereo unspecified)	4	3	-7	15	-4	-2
O=C(NCc1cccnc1)c1cn(CCc2ccccc2)nn1	-3	-2	-10	-4	0	-1
O=c1c(-c2nnc(SCc3ccc(Cl)cc3)o2)cccn1Cc1ccccc1	.	5.4*	.	.	.	.
CCn1c(=O)c(C(=O)Nn2c(C)nc3ccccc3c2=O)c(O)c2ccccc21	19	-1	-1	-15	0	-1
CC1CCN(CC[S-])CC1.O.O.[Cl][Pt]	6	.	.	.	.	.
COC(=O)[C@@H]1C(O)[C@H](C(=O)OC)[C@@H](C)N(C)[C@H]1C (stereo partly specified)	-4	.	.	.	.	.
Nc1nc(N)c(N=Nc2ccc(C(=O)O)c(O)c2)c(N)n1	55*	.	.	.	.	.
O=C(NCc1ccccc1)c1sc(=S)n2c1[nH]c(=O)c1ccccc12	4	-2	103*	-5	2	-7
Brc1ccc(OCc2nnc3n2CCC3)cc1	.	7.0*	0	.	-6	-1
COc1ccc(Cc2nnc(N/N=C/c3ccc(O)cc3O)[nH]c2=O)cc1OC	.	6.0*	.	.	-9	.
CCOC(=O)C1CCCN(Cc2ccc(O)c(OC)c2)C1 (stereo unspecified)	1	-1	6	-5	0	-1
CCNc1oc(-c2cccc3ccccc23)nc1C#N	-2	7.3*	-10	7	2	35
Cc1cc(C)c(S(=O)(=O)c2ccccc2)c(Cl)n1	.	-1	-16	.	0	1
C=CCN(CC=C)Cc1c(C)[nH]c2ccc(C(=O)OCC)cc2c1=O	-6	-4	6	-11	1	0
CCCCN(C(=S)NC(=O)c1cc(OC)c(OC)c(OC)c1)c1c(N)n(Cc2ccccc2)c(=O)[nH]c1=O	.	-2	.	.	-9	.
O=C(O)CCc1ccc(-c2cccs2)n1NC(=O)c1ccc(Cl)cc1	1	-2	-3	-5	79*	-3
O=C(Nc1nc(-c2ccc(Oc3ccccc3)cc2)cs1)C1=COCCO1	.	7.1*	.	.	-8	.
CCN1/C(=C/c2cc[n+](C)cc2)C=Cc2cc(C)ccc21	.	-4	.	.	1	.
O=C(NCCn1ccc2ccccc21)c1ccc(S(=O)(=O)N2CCCCC2)cc1	59*	-4	-36	-18	1	-2
SMILES	Smad3 FoxH1 inh	MRP1 act	CD11b adhes inh	MRP reversal	Phagocyt inh	CD11b adhes enh
O=C(Nc1ncc(Cc2cccc(Cl)c2)s1)c1ccc([N+](=O)[O-])cc1	.	0	72	.	.	6
CCC(C)NC(=O)C(NS(=O)(=O)c1cccc2nsnc12)c1ccccc1 (stereo unspecified)	6	-2	.	-1	.	.
O=C(Cc1ccccc1F)Nc1cccc2cccnc12	.	5.9*	.	.	-5	.
Oc1c(C=C2N=c3ccccc3=N2)sc(=S)n1-c1ccc(F)cc1	.	9.2*	5	.	-10	59
O=C(OC1CCCCC1)c1ccc2c(c1)C1C=CCC1C(C(=O)O)N2 (stereo unspecified)	.	-2	-59	.	-1	150*
CCOc1cc(/C=N/NC(=O)CNc2ccc(C)cc2)ccc1OC(=O)c1ccccc1	3	0	-29	-20	174*	25
CCn1nnc(NC(=O)COc2ccc(C3CCCCC3)cc2)n1	-11	2	74*	10	-1	-9
COc1ccc(Cl)cc1NC(=O)CSc1nnc(COc2ccccc2)n1C	-3	2	3	-20	5	-2
O=C1C(Cl)=C(Nc2ccc(S(=O)(=O)Nc3ccccn3)cc2)C(=O)c2ccccc21	99*	.	.	.	.	.
CSc1nc2nc3c(c(=O)n2[nH]1)CCCC3	-12	-1	-41	10	0	3
CO[C@@H]1/C=C\O[C@]2(C)Oc3c(C)c(O)c4c(O)c(cc(O)c4c3C2=O)NC(=O)C(C)=C/C=C\[C@H](C)[C@@H](O)[C@H](C)[C@H](O)[C@H](C)[C@H](OC(C)=O)[C@@H]1C	-1	.	.	.	.	.
CN(C)CCNc1ccccn1	-11	.	.	.	.	.
CCOc1ccc(C(=O)N/N=C/c2ccc(-c3ccc(S(=O)(=O)Nc4ncccn4)cc3)o2)cc1	.	1	22	.	2	-2
Cc1ccc(-c2nc3sc4c(c3c(=O)n2N)CC(C)(C)OC4)cc1	-9	3	-16	4	-1	-3
Cc1ccc(N2C(=O)CS/C2=C(\C(Cl)=C(Cl)Cl)[N+](=O)[O-])cc1	52*	-4	-3	-3	0	-4
CC(C)(C)c1cc(Br)ccc1OCC(=O)Nc1ncn[nH]1	-3	6.2*	-17	8	-1	-3
CCN1/C(=C/c2ccc3ccccc3[n+]2CC)C=Cc2ccccc21	-34	-3	94*	0	2	-6
CCCCN(C)C(=O)CCC(=O)NNc1nc2ccccc2c2nc(C)nn12	.	-2	.	.	-12	.
O=C(NCc1ccc(F)cc1)c1noc2c1CCCC2	2	4.9*	6	3	-2	-2
CCOC(=O)/C(=N\Nc1ccccc1Cl)N1CCN(Cc2ccccc2)CC1	.	5.1*	17	.	-9	6
O=C(COc1ccc(S(=O)(=O)NCc2ccccc2)cc1)NCC1CCCO1 (stereo unspecified)	4	-1	4	-5	24*	1
Cc1ccc(NC2=CC(=O)CC(c3ccc(Cl)cc3)C2)cc1 (stereo unspecified)	.	4.7*	.	.	-8	.
CCn1c(Cc2cccc3ccccc23)nnc1SCC(=O)Nc1nccs1	5	-2	.	-7	.	.
CCOc1ccc(C(=O)Nc2nnn(CC)n2)cc1	0	-2	12	1	0	-3
CC1CCN(CC(=O)N2c3ccccc3Sc3cc4ccccc4cc32)CC1	2	.	.	.	.	.
COC(=O)C(Cc1c[nH]c2ccccc12)NC(=O)C(C)C (stereo unspecified)	-14	-1	-2	4	9	3
COc1cc2c(=O)n(CC3CCCO3)c(=O)n(CC(=O)Nc3cccc(Cl)c3)c2cc1OC (stereo unspecified)	83*[fluorescence artefact?]	-1	3	-2	-1	-1
